In the library only some 3.5% were active in any assay of this set; here they are far more common.
CHRM1 agonist = human M1 muscarinic receptor agonists, primary screen, Fluo-8 calcium fluorescence, CHO-K1 cells, HTS; Muscarinic acetylcholine receptor M1 (Homo sapiens), P11229; CHO-K1 hM1, agonist mode; 0% DMSO, 100% acetylcholine EC100; activation, % at 3 µM; 360,000 compounds, 0.33% hits;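 active = activation above the run's mean compound activation plus 3 SD, cut at about 16% in these data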;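 note: peak over basal fluorescence ratio within a 140 s kinetic read after compound addition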
Target sequence (P11229 whole entry, looked up): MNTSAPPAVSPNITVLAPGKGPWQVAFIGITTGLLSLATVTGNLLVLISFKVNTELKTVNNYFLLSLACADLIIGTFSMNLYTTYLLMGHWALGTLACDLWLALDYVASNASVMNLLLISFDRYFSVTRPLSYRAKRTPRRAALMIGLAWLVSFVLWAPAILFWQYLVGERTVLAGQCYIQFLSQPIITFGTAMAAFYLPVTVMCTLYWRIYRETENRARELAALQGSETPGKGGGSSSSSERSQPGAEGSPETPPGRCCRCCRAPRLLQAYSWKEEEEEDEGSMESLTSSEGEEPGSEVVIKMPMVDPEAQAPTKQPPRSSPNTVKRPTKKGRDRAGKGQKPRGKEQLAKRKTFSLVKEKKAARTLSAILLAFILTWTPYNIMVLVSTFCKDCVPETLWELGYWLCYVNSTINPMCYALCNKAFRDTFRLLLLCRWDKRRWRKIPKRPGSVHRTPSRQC
SKN-1 block = suppressors of acrylamide-induced Pgst-4::GFP reporter in worms, primary screen, SKN-1 inhibitor project, whole organism, uHTS, GFP/RFP fluorescence ratio, strain VP596; C. elegans VP596 Pgst-4::GFP/RFP ratio, 24 h; inhibition, % at 21.8 µM; 360,000 compounds, 0.49% hits;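 active = interference check ratio from 0.5 to 1.5 plus GFP to RFP signal ratio inhibition reaching or exceeding a fixed threshold, cut at about 30% in these data, passing the limit was not always enough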
M1 PAM = human M1 muscarinic receptor positive allosteric modulators, primary screen, CHO-K1 cells, Fluo-8 calcium fluorescence, 1536-well; activation, % at 3 µM; CHO-K1 hM1, ACh EC20; 0% = ACh EC20, 100% = maximal ACh; AID 588819, 2011; 360,000 compounds, 0.088% hits; in the data active = activation above about 19%, passing the limit was not always enough
ATG4B inh = ATG4B protease inhibitors, primary screen, biochemical, fluorescence, uHTS; 340,000 compounds, 0.51% hits; Cysteine protease ATG4B (Homo sapiens), Q9Y4P1; ATG4B cleavage of LC3-PLA2, NBD-HPC fluorescence, 1 h; inhibition, % at 8.33 µM; in the data active = inhibition above about 40%
M1 antag = human M1 muscarinic receptor antagonists, primary screen, CHO-K1 cells, Fluo-8 calcium fluorescence, 1536-well; Muscarinic acetylcholine receptor M1 (Homo sapiens), P11229; CHO-K1 hM1, ACh EC80 antagonist; inhibition, % at 3 µM; 360,000 compounds, 1.3% hits; AID 588852, 2011;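 active = percent inhibition above its own plate's cutoff, namely the mean of that plate's compound wells plus 3 SD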;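 note: peak over basal fluorescence ratio during 140 s after agonist addition; 0% = ACh EC80 plus DMSO and 100% = DMSO alone without agonist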
Myeloid diff 2 = induction of myeloid progenitor differentiation, primary screen, cell-based, flow cytometry, MLPCN library; calls only at 10 µM; ER-HoxA9 myeloid progenitors, lysozyme-GFP differentiation; 360,000 compounds, 1% hits;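 active = normalized GFP-positive differentiation at or above the plate's own cutoff, the solvent-only control mean plus 3 SD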;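 note: cells exposed to compound for four days before flow analysis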
Myeloid diff CP1 = inducers of myeloid progenitor differentiation, confirmation, cell-based, GFP/Mac1 flow cytometry, cherry pick 01; ER-HoxA9 myeloid progenitors, GFP/Mac1 double-positive flow; AID 651706, 2012; calls only; 2,300 compounds, 2% hits; shares compounds with Myeloid diff 2;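 active = share of green or green-and-red cells above 9 and 9% in run 1 or 4 and 3% in run 2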
GFP autofluor = flagged as fluorescent in myeloid differentiation counter-screen | shares compounds with Myeloid diff 2 | ER-HoxA9 myeloid progenitors, no estrogen, GFP autofluorescence flow cytometry; vehicle wells 0%, positive control 100% | fluorescence response, % (test concentration not listed) | 2,300 compounds, 7.4% hits | AID 651707;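 active = over 5% cells positive for green fluorescent reporter, or over 2% positive for both it and APC stain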;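 note: range taken on the double positive population between DMSO and positive control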
* marks the source's active call; other numbers are inactive results; i = inactive; ? = inconclusive; / = no result shown; + = active, no number.

SMILES	CHRM1 agonist	SKN-1 block	M1 PAM	ATG4B inh	M1 antag	Myeloid diff 2	Myeloid diff CP1	GFP autofluor
COc1ccccc1Nc1nc2c(s1)CCC2	-5	-1	-12	-12	-2	i	i	0
O=C(C1=C(O)C(=O)N(CCN2CCOCC2)C1c1ccc(F)cc1)c1cc2ccccc2o1 (centres undefined)	-2	3	7	-15	-17	i	/	/
CNc1cc(-c2ccc(OC)nc2)ncn1	-2	-10	-2	/	-2	i	/	/
CCCc1c(NC(=O)Nc2ccc(F)cc2)cnn1-c1ccccc1	4	-10	-7	-10	-1	+	i	0
CN1/C(=C\P(=O)(N(C)C)N(C)C)C(C)(C)c2ccccc21	0	70	2	-5	18	+	i	82*
CC(=O)N1CCC(C(=O)N2c3ccccc3N=C(c3ccc4c(c3)OCO4)C2C(=O)NCc2ccccc2)CC1 (centres undefined)	/	-3	/	/	/	i	/	/
COC(=O)c1c(S(=O)(=O)NCc2ccccc2)sc(C(=O)O)c1C	-2	10	6	4	-2	i	/	/
CC(C(=O)N1CCOCC1)N1C(=O)c2ccccc2C1=O (centres undefined)	-4	5	2	-2	-9	i	/	/
COC(=O)c1ccc(CSc2nc(N)cc(N)n2)cc1	0	14	7	6	-9	i	/	/
CC(C)n1nnnc1C1c2ccccc2C(=O)N1CCCn1ccnc1 (centres undefined)	/	15	/	/	/	?	/	/
COCCCN1C(=O)C(=O)/C(=C(/O)c2ccc(S(=O)(=O)N3CCOCC3)cc2)C1c1ccc(Cl)cc1 (centres undefined)	0	10	2	-8	2	i	/	/
COc1ccc(OC)c(CN2CCN(C(=O)CNC(=O)c3ccccc3F)CC2)c1	-4	16	2	-4	-4	i	/	/
CC(C)c1ccc(OCC(=O)NC2=NCCS2)cc1	-2	4	10	0	-11	i	/	/
Brc1ccc(CN2CCCCCC2)cc1	-7	2	12	-1	-15	i	/	/
O=C(O)C1CCCN1c1ncnc2c1oc1ccccc12 (centres undefined)	-4	1	-6	9	13	+	i	6.6*
Cc1c(C)c2c(OCC(=O)N[C@@H](Cc3ccccc3)C(=O)O)cc3c(c2oc1=O)CCC(C)(C)O3	1	2	12	-10	-13	i	i	0
CN1CCN(c2ccc(CNC(=O)c3cccc4c(-c5ccc(F)c(F)c5)coc34)cc2)CC1	-3	-1	1	/	-8	i	/	/
Nc1nc(COC(=O)C2CC(=O)N(Cc3ccccc3Cl)C2)nc(Nc2ccccc2)n1 (centres undefined)	0	-1	10	8	-11	i	/	/
Cc1cccc(-n2c(C)cc(C=C3C(=O)c4ccccc4C3=O)c2C)c1	-2	-1	9	3	-37	i	i	0
Cn1c(=O)c2cc(NC(=O)CCc3ccccc3)ccc2n1Cc1cccc(C(F)(F)F)c1	1	9	1	/	-6	i	/	/
CCN1CCc2c(sc(NC(=O)c3ccc(S(=O)(=O)N(CC)c4ccccc4)cc3)c2C(N)=O)C1	0	3	4	-9	-11	+	i	15*

Screening results as filed in PubChem.
